# Compound activity: PubChem, several laboratories
# EBNA-1 inh: EBNA-1 DNA-binding inhibitors, primary screen, biochemical, fluorescence polarization. inhibition, % at 14.8 µM. 300,000 tested, 0.34% active. AID 1950, 2009; in the data active = inhibition above about 28%
# p47phox inh: p47phox/p22phox peptide binding inhibitors, primary screen, biochemical, uHTS, NADPH oxidase regulatory subunit | Neutrophil cytosol factor 1 (Homo sapiens), P14598 | fluorescence polarization, 2 h | inhibition, % at 24.7 µM | 220,000 tested, 0.53% active;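 active = inhibition above about 30%, limit read from the data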;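 note: 0% = p47phox with labelled peptide and 100% = labelled peptide alone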
# NR1D1 modulator: modulators of Rev-erb alpha DNA binding, primary screen, biochemical, FITC-DNA, fluorescence polarization, uHTS. Nuclear receptor subfamily 1 group D member 1 (Homo sapiens), P20393. Rev-erbα–FITC-DNA binding, 90 min. activity, % at 10 µM. 370,000 tested, 0.79% active;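 active = activity above about 14%, limit read from the data; passing the limit was not always enough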;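 note: 0% = DMSO wells with 35 nM protein and 100% = DMSO wells with 750 nM protein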
# Target sequence (P20393 whole entry, looked up): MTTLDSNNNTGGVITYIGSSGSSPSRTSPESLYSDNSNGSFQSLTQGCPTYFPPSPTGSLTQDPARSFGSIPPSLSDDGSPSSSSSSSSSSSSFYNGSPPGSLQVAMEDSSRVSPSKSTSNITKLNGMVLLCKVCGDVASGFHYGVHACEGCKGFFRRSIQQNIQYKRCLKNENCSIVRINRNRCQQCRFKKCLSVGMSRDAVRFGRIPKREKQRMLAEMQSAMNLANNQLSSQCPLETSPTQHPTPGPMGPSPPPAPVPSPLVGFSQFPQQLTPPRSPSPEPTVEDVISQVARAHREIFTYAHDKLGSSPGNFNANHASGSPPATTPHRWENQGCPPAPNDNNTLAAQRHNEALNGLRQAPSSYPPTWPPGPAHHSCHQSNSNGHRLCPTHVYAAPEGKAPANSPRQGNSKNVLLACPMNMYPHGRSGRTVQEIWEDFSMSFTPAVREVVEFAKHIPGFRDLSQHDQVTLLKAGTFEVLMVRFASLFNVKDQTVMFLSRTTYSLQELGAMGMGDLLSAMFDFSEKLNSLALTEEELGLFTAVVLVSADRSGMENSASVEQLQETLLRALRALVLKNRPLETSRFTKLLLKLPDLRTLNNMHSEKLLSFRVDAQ
# aDG glyco up: activators of alpha-DG glycosylation, primary screen, uHTS, Pro5-aDG cells, AlphaScreen; activation, % at 10 µM; alpha-DG glycosylation AlphaScreen (IIH6); 0% Pro5, 100% B10-LARGE cell signal; 360,000 tested, 0.22% active;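 active = activation of at least 8% versus controls, or a plate z-score of at least 8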;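 note: Pro5 are CHO cells carrying HIG-tagged alpha-DG that lacks glycosylation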
# PG9 binder: binders of HIV-1 gp120 antibody PG9, primary screen, biochemical, TR-FRET. 360,000 tested, 0.43% active. TR-FRET gp120-PG9 antibody binding. inhibition, % at 6.7 µM; in the data active = inhibition above about 8.5%
# ZTA counter: blocks Epstein-Barr virus ZTA, an EBNA-1 counter-screen. 320,000 tested, 0.15% active. inhibition, % at 11 µM. ZTA-DNA binding, fluorescence polarization. AID 2234. P03206; in the data active = inhibition above about 33%
# Rev-erbA confirm: modulators of Rev-erb alpha DNA binding, confirmation, biochemical, FITC-DNA, fluorescence polarization, single point. shares compounds with NR1D1 modulator. 90 min. activation, % at 25 µM. 3,000 tested, 61% active. AID 1259319, 2017;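 active = activation at or above a set limit, or at least 3 SD above the negative control mean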;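 note: 0% = 35 nM protein with DMSO and 100% = 750 nM protein high control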
# RORg counter: modulation of RORgamma DNA binding, dose response, counter-screen for Rev-erb alpha modulator project, biochemical, fluorescence polarization, FITC-DNA; shares compounds with NR1D1 modulator; purified RORgamma protein-FITC-DNA binding; IC50, µM; 910 tested, 8% active; AID 1259320, 2017;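 active = Compounds whose fitted half-maximal concentration for disrupting protein-DNA binding is below 10 micromolar; the record names Rev-erb in its text, so the target is in doubt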
# Starred values were filed as active, the others as inactive; x = no result shown. Sampled rows, rich in hits. Any-hit rate of the full collection: about 1.9%.
SMILES,EBNA-1 inh,p47phox inh,NR1D1 modulator,aDG glyco up,PG9 binder,ZTA counter,Rev-erbA confirm,others
O=C(Nc1nc2ccccc2s1)c1ccccc1,-3,-7,8,0,0,-13,x,
CN(C)c1ccc(N=C/C=C2/N(C)c3ccccc3C2(C)C)cc1,x,-55,25*,3,-21,x,16,
CCOC(=O)C1C[C@@H](O)C=CC1=O (stereo not given in full),x,x,3,x,x,x,x,
C[C@H]1[C@@H](NC(=O)c2ccc(Cl)cc2)CC[C@@]23CCCN2C(=O)CCC[C@@H]13,x,x,2,x,x,x,x,
Cc1cc(NC(=O)CSc2ncnc3sccc23)no1,-1,-6,2,0,1,-1,x,
COC(=O)c1cc(C#N)c(NCc2ccc(Cl)cc2Cl)nc1C,3,x,24*,0,-1,-8,7,
O=[N+]([O-])c1ccc(N(c2ccccc2)c2ccccc2)cc1,-17,-11,44*,0,6,-2,35*,RORg counter=>40
CCc1cc2c3c(c(=O)oc2cc1OC)CCCC3,-5,-6,-3,0,2,0,x,
CCOC(=O)CSc1nc(-c2ccc3c(c2)OCO3)ccc1C#N,22,-9,20*,0,2,22,17*,
O=C(CSc1nnc(-c2ccc(S(=O)(=O)N3CCOCC3)cc2)o1)c1ccccc1F,2,-16,21*,0,0,-23,10,
Nn1c(SCc2ccc([N+](=O)[O-])cc2)nnc1-c1cc(-c2ccccc2)n[nH]1,x,x,-6,x,x,x,x,
COC(=O)Cc1c(C)c2ccc(OCC(C)=O)c(C)c2oc1=O,6,-9,10,0,-1,5,x,
CC(OC(=O)OC1CCCCC1)OC(=O)C1=C(CSc2nnnn2CCN(C)C)CS[C@@H]2[C@H](NC(=O)Cc3csc(N)n3)C(=O)N12 (stereo not given in full),x,x,-7,x,x,x,x,
Cc1ccc(CN2CCCCC(NC(=O)Nc3cccc([N+](=O)[O-])c3)C2=O)cc1 (stereo not given),x,x,-2,x,x,x,x,
COc1ccc(CNC(=O)CSc2nnnn2C)cc1OC,2,-8,31*,0,-2,8,-2,
CCOC(=O)c1sc(NC(=O)c2ccccc2OCC)nc1C,0,-12,36*,0,-1,-12,4,
COc1ccc(-c2oc(=O)c3cc(OC)c(OC)cc3c2C#C[C@]2(O)CC[C@H]3[C@@H]4CCc5cc(OC)ccc5[C@H]4CC[C@@]32C)cc1,x,x,30*,0,-1,x,3,
CCOC(=O)c1sc(=NC(=O)c2ccc(OC(C)C)cc2)n(C)c1C,-4,-1,44*,0,0,-3,38*,RORg counter=4.4*
Cc1ccccc1CS(=O)(=O)Cc1ccc(C(=O)Nc2c(C)cccc2C)o1,x,x,-4,x,x,x,x,
Brc1ccc2c(c1)C(c1cccs1)=NNC(c1cccnc1)=N2,2,-9,3,0,1,-16,x,
COc1cccc(OC)c1-c1nn2c(-c3cc(-c4ccccc4)n[nH]3)nnc2s1,60*,54*,65*,0,-17,165*,83*,RORg counter=>40
COc1ccc(C)cc1NC(=O)c1cnc2scc(C)n2c1=O,x,-8,27*,0,1,x,8,
N#Cc1c(-c2ccccc2F)cc(C2CC2)nc1SCC(=O)c1cccs1,-3,-34,40*,1,-5,2,28*,
Cc1ccc(C(=O)Nc2ccc(C(F)(F)F)n(C)c2=O)cc1,-6,2,28*,0,3,-24,3,
